Source: PubChem BioAssay
In the library only some 5.8% were active in any assay of this set; here they are far more common.
VP16 counter: VP16 counterscreen qHTS for inhibitors of ROR gamma transcriptional activity; Drosophila S2 Gal4-VP16 UAS-luciferase, luminescence, 20 h; Potency, µM (highest dose often 53.6 µM), for the others: at the top dose activity, negative = inhibition, actives largely listed as inhibitors; 310,000 tested, 3.5% active; AID 2546, 2010;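 further: Gal4-VP16 expression switched on by copper sulfate through the metallothionein promoter; potency means the concentration at half of the fitted maximal effect; on the % scale 0 is the no-effect control and ±100 the full control effect; nearly all actives have a fitted effect of over 50% in size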
TRPV1 potentiator: HTS Assay for Compounds that Act as Potentiators of the Vanilloid Receptor 1 | Transient receptor potential cation channel subfamily V member 1 (Homo sapiens), Q8NER1 | 320,000 tested, 0.02% active | TRPV1-expressing cells, Fluo-8 calcium influx, capsaicin EC20 potentiation | potentiation, % at 8.33 µM; in the data active means potentiation above about 80%; inconclusive means between about 30% and that limit; further: 0% is about no effect
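Cells expressing TRPV1 were dye-loaded with Fluo-8 and read kinetically: 10 s baseline, 3 min after compound (agonist portion), then 2 min after EC20 capsaicin (allosteric enhancer portion). Calcium-bound dye fluorescence at 480/520 nm.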
uPA surface inh: qHTS for Inhibitors of Cell Surface uPA Generation; Potency, µM (series often up to 38.3 µM), for the others: at the highest dose activity change, negative = inhibition, most hits filed as inhibitors; cell surface uPA generation assay, qHTS; 330,000 tested, 0.31% active; active means well fitted inhibition curve with a large enough effect; inconclusive means small, poorly fitted or top-dose-only effect; inactive means no such curve, though single readings can be large or run the other way; tested in mouse RAW 264.7 cells; further: potency means the concentration at half of the fitted maximal effect; on the % scale 0 is the no-effect control and ±100 the full control effect; nearly all actives have a fitted effect of over 55% in size
RORgamma inh: qHTS for inhibitors of ROR gamma transcriptional activity | Nuclear receptor ROR-gamma (Mus musculus), P51450 | Drosophila S2 Gal4-RORgamma UAS-luciferase reporter, 20 h | Potency, µM (top dose mostly 53.6 µM), without a hit: at the highest dose activity change, negative = inhibition, hits mostly inhibitors | 310,000 tested, 5.4% active | AID 2551, 2010; further: potency means the concentration at half of the fitted maximal effect; on the % scale 0 is the no-effect control and ±100 the full control effect; nearly all actives have a fitted effect of over 60% in size
Target sequence (P51450 whole entry, looked up, the tested form may be a part): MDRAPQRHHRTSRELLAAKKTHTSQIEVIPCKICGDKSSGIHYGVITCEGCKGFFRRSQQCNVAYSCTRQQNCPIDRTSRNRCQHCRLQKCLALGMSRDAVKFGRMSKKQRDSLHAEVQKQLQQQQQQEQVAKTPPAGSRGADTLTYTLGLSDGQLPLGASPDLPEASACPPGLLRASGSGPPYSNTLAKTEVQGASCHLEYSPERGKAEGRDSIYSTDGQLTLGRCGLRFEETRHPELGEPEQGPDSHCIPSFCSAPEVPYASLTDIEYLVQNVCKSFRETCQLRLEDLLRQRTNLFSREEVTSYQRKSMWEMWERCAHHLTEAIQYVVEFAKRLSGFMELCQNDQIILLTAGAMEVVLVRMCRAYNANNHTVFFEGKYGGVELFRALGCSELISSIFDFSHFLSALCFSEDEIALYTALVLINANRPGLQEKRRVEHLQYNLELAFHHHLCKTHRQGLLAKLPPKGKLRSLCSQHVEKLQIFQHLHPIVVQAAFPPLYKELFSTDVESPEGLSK
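ROR gamma transcriptional activity was tracked as Gal4-UAS luciferase output in stably transfected Drosophila Schneider cells, with compound added 1 hr before 700 uM copper sulfate induction and a 20 hr ambient-temperature incubation.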
TRPV1 ag: HTS Assay for Compounds that Act as Agonists of the Vanilloid Receptor 1; 320,000 tested, 0.19% active; TRPV1-expressing cells, Fluo-8 calcium influx, agonist mode; activation, % at 8.33 µM; Transient receptor potential cation channel subfamily V member 1 (Homo sapiens), Q8NER1; in the data active means activation above about 80%; inconclusive means between about 30% and that limit; further: 0% is about no effect
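TRPV1-expressing cells were cultured overnight at 35.5C and loaded with Fluo-8 calcium dye for 40 to 90 min at room temperature. After a 10 s baseline, compound was added and calcium influx was read kinetically for 3 min (ex 480/em 520 nm).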
* marks the source's active call; other numbers are inactive results; u = inconclusive; x = not tested or not shown; [ ] = remark or other dose. Unless noted, the call rests on the fitted dose curve; in most records, active means well fitted curve in the direction sought with a large enough effect; inconclusive means small, poorly fitted or top-dose-only effect, or another doubt; inactive means no such curve, though single readings can be large; an effect the other way counts as inactive or inconclusive.

SMILES	VP16 counter	TRPV1 potentiator	uPA surface inh	RORgamma inh	TRPV1 ag
CCOc1ccc(N2C(=O)CC(Sc3nc4ccc(OCC)cc4s3)C2=O)cc1 (stereo unspecified)	x	x	-4.2%	x	x
COc1ccccc1N1CCN(C(=O)C2CCC(Cn3c(=S)[nH]c4ccccc4c3=O)CC2)CC1 (stereo unspecified)	5.01µM*	-10.0	3.8%	2.51µM*	5.9
O=C(NCc1ccc2c(c1)OCO2)c1nc(S(=O)(=O)Cc2ccccc2F)ncc1Cl	3.55µM*	-11.4	u	7.08µM*	5.0
Cc1nc2cc(-c3cccc(F)c3)nn2c(C)c1CCC(=O)N1CCN(c2ccccn2)CC1	16.9%	-13.7	-8.8%	u	-2.5
O=C(CSc1nnc(-c2cc3ccccc3cc2O)n1Cc1ccco1)c1ccc(F)cc1	14.1µM*	x	9.2%	-32.6%	x
NC(=S)NN=C(Cc1ccccc1)Cc1ccccc1	5.01µM*	-14.0	-6.8%	1.41µM*	1.0
CCc1ccccc1Nc1nc2ccccc2n1CC	u	10.0	-1.4%	14.1µM*	-1.8
O=C(CN1C(=O)NC2(CCCC2)C1=O)Nc1nc2ccccc2[nH]1	x	10.9	-1.3%	x	-0.7
O=C(N/N=C/c1cccc(Oc2ccccc2)c1)c1ccc(O)cc1O	2.24µM*	-7.2	0.4%	0.631µM*	u
C/C(=N\NC(=O)c1ccc(Cn2cc([N+](=O)[O-])cn2)o1)c1cccc(NC(=O)C(C)C)c1	4.2%	25.0	4.2%	-7.0%	-2.1
Cc1ccc(S(=O)(=O)NNC(=O)c2snnc2C)cc1	-8.4%	-7.6	4.6%	-32.3%	7.2
Fc1ccc(NC(=S)NCCc2ccccn2)cc1	u	-1.6	2.8%	10µM*	-1.4
COC(=O)c1ccc(-n2c(C)cc(C(=O)CSc3cccc[n+]3[O-])c2C)cc1	-0.1%	3.9	u	21.2%	0.7
CC(C)(C)NS(=O)(=O)c1ccc(NC(=S)NC(=O)C2CCC2)cc1	-16.4%	-0.1	1.5%	17.8µM*	-1.4
Cc1cccc(C(=O)Nc2ccc(C(=O)/C=C/c3cccnc3)cc2)c1	u	-13.3	-17.6%	27.7%[10 µM]	9.4
C=CCNC(=S)N/N=C/c1ccc(C)c([N+](=O)[O-])c1	4.47µM*	5.8	2.9%	1.12µM*	-0.3
O=C(Nc1nc2ccccc2[nH]1)C1CCC1	u	2.7	-15.4%	u	-0.5
C=CCn1c(O)c(C2=c3ccccc3=NC2=O)c2ccccc21	3.98µM*	7.5	-7.0%	4.47µM*	22.7
CN(C)C(=S)NC(=O)C(c1ccccc1)c1ccccc1	u	10.0	-1.0%	1.41µM*	-4.4
Cc1nc(-c2ccc(S(=O)(=O)NCc3ccccn3)s2)cs1	u	-8.5	5.0%	10µM*	10.2
CC(C)(C)c1ccc(/C=N/Nc2cccc(C(=O)O)c2)cc1	6.4%	-12.8	u	6.7%	8.3
C=C(C)C(=O)OCCCCCCCCCC	-3.3%	x	x	26.5%	x
CSc1ccc(NC(=O)Nc2cc(C)ccn2)cc1	u	u	-5.4%	8.91µM*	3.3
CCN(CC)c1ccc(CNc2nc3ccccc3n2C)cc1	-1.9%	3.7	-0.1%	-1.5%	6.3
Clc1ccc(N=c2ssnc2Cl)nc1	-6.8%	-5.3	10.7%	10µM*	4.6
SMILES	VP16 counter	TRPV1 potentiator	uPA surface inh	RORgamma inh	TRPV1 ag
COc1ccc(-c2cn(CCO)c(CCN)n2)cc1	x	-20.2	-0.3%	x	-1.7
COc1cc(COc2cc(N)c(Cl)cc2C(=O)CCC2CCN(CCNS(C)(=O)=O)CC2)cc(OC)c1	15.8µM*	x	x	15.8µM*	x
CC1(C(=O)NC(=S)N(CCC#N)Cc2cccnc2)CC1(Cl)Cl (stereo unspecified)	u	3.7	x	1.41µM*	0.8
Cc1ccc(C(=O)NC(=S)NNC(=O)c2ccc([N+](=O)[O-])cc2)cc1	11.2µM*	u	-1.8%	u	0.3
CCN(CC(=O)NC1CCS(=O)(=O)C1)S(=O)(=O)c1ccc(C)cc1C (stereo unspecified)	-3.9%	-9.1	2.1%	-6.8%	1.4
O=C(NC(=S)N1CCN(c2ccc(F)cc2)CC1)C12CC3CC(CC(C3)C1)C2	3.16µM*	-0.1	-3.7%	1.26µM*	27.6
COc1ccc(OC)c(NC(=O)C2CCC(CNc3c(N4CCC(C)CC4)c(=O)c3=O)CC2)c1 (stereo unspecified)	-6.6%	-1.2	-27.9%	0.794µM*	17.7
CCOc1ccccc1Nc1nc(N)nc(CN(C)C2CCCCC2)n1	-9.4%	4.4	-1.7%	11.2µM*	2.8
